Measurements from PubChem BioAssay (NCI).
Values joined by “and” are separate entries in the source; they are usually repeats but may differ in a detail not shown here. Equal values may be shown once. About 79,000 compounds went through this panel and 15% of them were active in at least one assay; those are over-represented in the sample as a whole. Active and inactive are the calls of the source. No stated cut-off is given here; in the data, active means growth inhibition above about 70%; inactive means the rest.

Experiments:
[1] = NCI Yeast Anticancer Drug Screen. Data for the rad50 strain (AID 155);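 further: 0% = growth of vehicle-only cultures of the same strain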; conditions: S. cerevisiae rad50 strain growth inhibition, stronger effect = higher value; at 50.0 µM unless noted
Procedure, shortened: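 Vehicle-treated cultures provide the reference for the growth inhibition reported for compound-exposed, repair-deficient yeast.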

[2] = NCI Yeast Anticancer Drug Screen. Data for the mec2-1 strain (AID 157); conditions: S. cerevisiae mec2-1 strain, stronger effect = higher value; at 50.0 µM unless noted
Procedure, shortened: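 Vehicle-treated cultures served as reference for growth inhibition of compound-exposed mec2-1 yeast.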

[3] = NCI Yeast Anticancer Drug Screen. Data for the sgs1 mgt1 strain (AID 161);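 further: 0% = growth of cultures given vehicle only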; conditions: S. cerevisiae sgs1 mgt1 strain, stronger effect = higher value; at 50.0 µM unless noted
Procedure, shortened: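 Inhibition of yeast growth, normalised to vehicle-treated controls, is reported for a strain bearing genetic alterations in DNA damage repair.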

[4] = NCI Yeast Anticancer Drug Screen. Data for the cln2 rad14 strain (AID 165);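 further: 0% = growth equal to vehicle treated cultures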; conditions: S. cerevisiae cln2 rad14 strain, stronger effect = higher value; at 50.0 µM unless noted
Procedure, shortened: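 Each compound was tested on cln2 rad14 yeast. Inhibition of growth was calculated against vehicle-exposed controls.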

[5] = NCI Yeast Anticancer Drug Screen. Data for the bub3 strain (AID 167); conditions: S. cerevisiae bub3 mutant strain, stronger effect = higher value; at 50.0 µM unless noted
Procedure, shortened: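 Mutant yeast screening strain plus compound; vehicle-treated cultures serve as the 0% inhibition reference.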

[6] = NCI Yeast Anticancer Drug Screen. Data for the mlh1 rad18 strain (AID 175); conditions: S. cerevisiae mlh1 rad18 strain growth inhibition, stronger effect = higher value; at 50.0 µM unless noted
Procedure, shortened: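 Vehicle-treated cultures served as the reference for growth inhibition in a yeast strain carrying DNA damage repair alterations exposed to each compound.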

Measured: growth inhibition

CCOc1c(N=Nc2ccc(Cl)cc2Cl)c(C)nn1C(=S)SC
inactive: [1] 41.4% | [2] 16.1% | [3] 25.9% | [4] 15.5% | [5] -0.45% | [6] 19.6%

O=C1NC2OCC(O)C(O)C2O1 (centres undefined)
inactive: [1] 4.6% | [2] 10.1% | [3] -4.15% | [4] 12.4% | [5] 22.4% | [6] 6.45%

CC(=O)Nc1ccc(S(N)(=O)=O)cc1
inactive: [1] 16.6% and -34.8% | [2] 15.6% and 8.55% | [3] 16.1% and 21.3% | [4] 12% and -4.55% | [5] 1.75% and -3.65% | [6] 13.6% and 37%

C/C(CC(C)C)=N/O
inactive: [1] 3.75% and -12.1% | [2] -3.25% and -4.35% | [3] -17.5% and -5.85% | [4] -23.2% and -20.5% | [5] -0.4% and 3% | [6] 11.8% and 9.05%

CC(=O)Nc1ccc(C2NCc3cnc(C)nc3N2)cc1 (centres undefined)
inactive: [1] 0.35% | [2] -0.75% | [3] 0.15% | [4] -6.95% | [5] 10.2% | [6] 0.95%

CCOC(=O)O/C(=C\c1ccc(OC)cc1)c1c(OC(=O)OCC)n(C(=O)OCC)c2ccccc12
inactive: [1] -13.1% | [2] -4.3% | [3] 7% | [4] 9.95% | [5] 12.7% | [6] 4.05%

CC1CCC(c2cc(-c3ccccc3)n(-c3ccccc3)n2)CC1 (centres undefined)
inactive: [1] -6.25% | [2] 6.05% | [3] -2.35% | [4] -26.4% | [5] -17.4% | [6] -6.15%

Cc1ccc(S(=O)(=O)OC2CCN(C)CC2)cc1
inactive: [1] 36.5% | [2] 6.75% | [3] 15.8% | [4] 9.6% | [5] 43.2% | [6] 30.1%

COC(=O)c1ccc(COC(=O)N2C=CCC2C(=O)O)cc1 (centres undefined)
inactive: [1] 20.2% | [2] -19.6% | [3] 13.4% | [4] 11.7% | [5] 4% | [6] 1.15%

CC(C)(C)c1cc(-n2nc3ccccc3[n+]2[O-])c(O)c(C(C)(C)C)c1
inactive: [1] 4.35% | [2] 12.8% | [3] 20.1% | [4] 18.6% | [5] -0.6% | [6] 33.6%

CCCCCC1CC(C(C)=O)CN1c1ccc(F)cc1 (centres undefined)
inactive: [1] -0.95% | [2] 8.4% | [3] 11.8% | [4] 8.7% | [5] -1% | [6] -2%

CC(=O)C12C[C@](C#N)(N3CCCCCC3)C1C=Cc1ccccc12 (some centres undefined)
inactive: [1] -56% | [2] -29.6% | [3] -46.1% | [4] -51.5% | [5] -21.5% | [6] -56.4%

O=C(CCl)Oc1ccc2ccccc2c1
inactive: [1] 27.1% | [2] -2.05% | [3] -8.05% | [4] 8.25% | [5] 13.1% | [6] 31.4%

CCOc1cccc(OCC)c1
inactive: [1] 23.1% | [2] 27.1% | [3] -7.4% | [4] -2.05% | [5] 1.4% | [6] 13.9%

Clc1cccc(Nc2ncnc3nc[nH]c23)c1
inactive: [1] 7.15% | [2] 0.25% | [3] 5.1% | [4] -12.2% | [5] -12.9% | [6] 0.5%

OC(COc1cccc(C(F)(F)F)c1)CN1CCN(c2cccc(F)c2)CC1 (centres undefined)
active: [1] 98.7% | [2] 99% | [3] 99.1% | [4] 97.9% | [5] 98.7% | [6] 99%

COc1cc(/C=C/C(=O)c2sc(Nc3ccccc3)nc2C)ccc1O
inactive: [1] 27.8% | [2] 2.8% | [3] 13.2% | [4] 0.85% | [5] 19% | [6] 28%

C=CCc1cn(C2CC(OC(=O)c3ccc(Cl)cc3)C(COC(=O)c3ccc(Cl)cc3)O2)c(=O)[nH]c1=O (centres undefined)
inactive: [1] -8.85% | [2] -3.6% | [3] -18.8% | [4] -8.6% | [5] 0.6% | [6] -2.4%

COc1ccc(N=Nc2nc(N)c(C(N)=O)[nH]2)cc1
inactive: [1] -8.65% | [2] -7.55% | [3] -4.75% | [4] -28.5% | [5] 5.7% | [6] -16.6%

O=C(Nc1ccc(Cl)cc1Cl)c1cc2nc3ccccc3c(=O)n2c2ccccc12
inactive: [1] 29.6% | [2] 13.6% | [3] 12.1% | [4] 7.7% | [5] 17.3% | [6] 30.6%

COc1cc(OCc2ccc3oc(=O)c(-c4ccccc4)nc3c2)cc(OC)c1OC
inactive: [1] 16.6% | [2] 1% | [3] 2.2% | [4] 7.75% | [5] 19.2% | [6] 9.25%

CCN(CC)CCNc1cc(OC)c(OC)cc1[N+](=O)[O-]
inactive: [1] -35% | [2] 14.4% | [3] 5.7% | [4] -7.45% | [5] -0.45% | [6] -15%

CCN(CC)/N=C/c1cc([N+](=O)[O-])ccc1O
inactive: [1] 24.9% | [2] 5.4% | [3] -6.85% | [4] -50.9% | [5] 2.9% | [6] 15.7%

CC(=O)CC(=O)N1CCc2ccccc21
inactive: [1] 3.8% | [2] -14.9% | [3] 3.8% | [4] 2.55% | [5] -19.6% | [6] 1.1%

C[N+]1(C2C=CCC(c3ccccc3)C2[N+](=O)[O-])CCCC1 (centres undefined)
inactive: [1] 27.2% | [2] 9.95% | [3] 35.5% | [4] 15.2% | [5] -3.6% | [6] 10.9%

O=C(C[n+]1cc(Br)cc2ccccc21)c1ccc(F)cc1
inactive: [1] 24.8% | [2] 19.9% | [3] 37.3% | [4] 39.4% | [5] 4.7% | [6] 30.2%

S=c1[nH]nc(-c2n[nH]c3ccccc23)o1
inactive: [1] 3.3% | [2] 3.6% | [3] 5.9% | [4] -51.3% | [5] -3% | [6] 1.25%

CC(=O)OC1COC(N2C(=O)C(=O)c3c(C)cc(Cl)nc32)C(OC(C)=O)C1OC(C)=O (centres undefined)
inactive: [1] -22.6% | [2] -15.7% | [3] -22.4% | [4] -24.1% | [5] -24.1% | [6] -8.3%

Cc1ccc(S(=O)(=O)n2cc(C#N)c(C#N)c2)cc1
inactive: [1] -10.8% | [2] 2.25% | [3] 10.8% | [4] -28.6% | [5] 16.3% | [6] 7.15%

CCCc1[nH]n(-c2ccccc2)c(=O)c1N=Nc1cccc(C(F)(F)F)c1
inactive: [1] -10.7% | [2] -1.1% | [3] -7.3% | [4] -12.8% | [5] -5% | [6] -7.95%

COc1cc(OC)c(OC)cc1/C=C/c1nc2ccccc2s1
inactive: [1] 25.1% | [2] 20.1% | [3] 41% | [4] 18.8% | [5] 46.9% | [6] 3%

O=C1COC(=O)CO1
inactive: [1] -15.6% | [2] -18.9% | [3] -5.7% | [4] 34.2% | [5] 8.55% | [6] -10.7%

O=C(CCC/C(CC(=O)c1ccc(Br)cc1)=N\O)Nc1ccccc1
inactive: [1] 52.9% | [2] 25.8% | [3] 17.8% | [4] 19.6% | [5] 28.7% | [6] 25.7%

COc1cc(C2c3cc4c(cc3OC(NN=C(C)C)C2C)OCO4)cc(OC)c1O (centres undefined)
inactive: [1] 14.2% | [2] 1.7% | [3] 9.65% | [4] 4.5% | [5] 12.8% | [6] 10.9%

Cc1ccc(C)c(NC(=O)Nc2ccccc2)c1
inactive: [1] 3.3% | [2] 4.25% | [3] -7.2% | [4] -25.1% | [5] 0.35% | [6] 1%

CC(C)(C)C(=O)OCC1CCC(n2cnc3c(=O)[nH]c(N)nc32)O1 (centres undefined)
inactive: [1] 34.3% | [2] 2.3% | [3] -3.65% | [4] 3.05% | [5] -2.25% | [6] 25.7%

C(=N\N1CN(/N=C/c2ccccc2)C(c2ccccc2)C1c1ccccc1)/c1ccccc1 (centres undefined)
inactive: [1] -6.2% | [2] -3.15% | [3] 4.5% | [4] 7.35% | [5] -1.65% | [6] 7.05%

Clc1ccc(C(=Nc2ccccc2)C(Nc2ccccc2)c2ccc(Cl)cc2)cc1 (centres undefined)
inactive: [1] 4.75% | [2] -5.15% | [3] 17.8% | [4] 8.75% | [5] 3.8% | [6] 19.4%

COC(=O)c1ccc(-n2cc(C(=O)OC)c([N+]#N)c2[O-])cc1
inactive: [1] 9.4% | [2] 11.6% | [3] -13.6% | [4] -13.6% | [5] 18.9% | [6] 16.6%
